Structures can show the parent of a compound that is named as a salt.
Columns and labels:
ES2 = assay: cell viability relative to DMSO control (MTS) (fraction of DMSO control); higher = more viable cells / less growth inhibition; settings: 10 µM; 48 h
Summary of the method: (§1)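 TOV-21G and ES2 clear cell carcinoma cells were plated in 96-well plates at 5000 cells per well, grown for 24 h, and then exposed to a 367-compound […] library at a final concentration of 10 µM, with vehicle alone in control wells. An MTS assay (CellTiter 96 AQueous One Solution) was read 48 h later according to the manufacturer's protocol. Viability is reported as a fraction of the vehicle control.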

TOV-21G = assay: as above; settings: 10 µM; 48 h
Summary of the method: as §1

Compound | cell viability (ES2) | cell viability (TOV-21G)
CN(C)CCCN1c2ccccc2Sc2ccc(Cl)cc21 [chlorpromazine hydrochloride] | 0.947 | 0.868
CN(C)S(=O)(=O)c1ccc2c(c1)/C(=C/c1cc3c([nH]1)CCCC3)C(=O)N2 | 1.03 | 0.891
CCCCCCCC(=O)OCCOC(=O)CCCCCCC [Dioctanoylglycol] | 1.3 | 0.996
Cc1c(C)c2c(c(C)c1O)CCC(C)(COc1ccc(CC3SC(=O)NC3=O)cc1)O2 (stereo not given) [Troglitazone] | 0.835 | 1.26
Cc1[nH]c(/C=C2\C(=O)Nc3ccc(S(=O)(=O)N(C)c4cccc(Cl)c4)cc32)c(C)c1C(=O)N1CCN(C)CC1 | 0.402 | 0.639
CCOc1nc(NC(=O)Cc2cc(OC)ccc2OC)cc(N)c1C#N [JNK inhibitor VIII] | 1.09 | 1.12
Cc1nc2c(O)cccc2c(=O)[nH]1 | 1.04 | 0.856
CC(/C=C/C(=O)NO)=C\[C@@H](C)C(=O)c1ccc(N(C)C)cc1 [Trichostatin A] | 0.343 | 0.355
O=C(NCCCCCCNC(=O)ON=C1CCCCC1)ON=C1CCCCC1 | 1.3 | 0.996
Cc1ccc(NC(=O)c2ccc(CN3CCN(C)CC3)cc2)cc1Nc1nccc(-c2cccnc2)n1 [imatinib mesylate] | 0.956 | 1.09
CCCC[C@@H](C)/C=C(C)/C=C(\C)C(=O)NC1=C[C@@](O)(/C=C/C=C/C=C/C(=O)NC2=C(O)CCC2=O)[C@@H]2O[C@@H]2C1=O [Manumycin A] | 1.06 | 1.61
Nc1ncn([C@H]2C[C@H](O)[C@@H](CO)O2)c(=O)n1 [Decitabine] | 0.757 | 1.11
COc1cc2/c(=N/c3ccc(Br)cc3F)nc[nH]c2cc1OCC1CCN(C)CC1 [Vandetanib] | 0.577 | 0.436
O=c1c(-c2ccc(O)cc2)coc2cc(O)cc(O)c12 [Genistein] | 1.31 | 0.988
Cc1cc(N)c2ccccc2[n+]1CCCCCCCCCC[n+]1c(C)cc(N)c2ccccc21 [Dequalinium] | 0.383 | 0.42
Cc1ccc(Nc2nccc(N(C)c3ccc4c(C)n(C)nc4c3)n2)cc1S(N)(=O)=O [pazopanib] | 0.96 | 0.864
Cc1cccc(-c2nn(C(=S)Nc3ccccc3)cc2-c2ccnc3ccccc23)n1 | 0.872 | 1.01
C#Cc1cccc(Nc2ncnc3cc(OCCOC)c(OCCOC)cc23)c1 [erlotinib] | 0.7 | 0.487
CNC(=O)c1cc(Oc2ccc(NC(=O)Nc3ccc(Cl)c(C(F)(F)F)c3)cc2)ccn1 [sorafenib] | 0.402 | 0.604
CS(=O)(=O)Nc1ccc([N+](=O)[O-])cc1OC1CCCCC1 | 0.933 | 1.02
Nc1cccc(-c2cc3c(Oc4cccc(O)c4)ncnc3[nH]2)c1 | 0.586 | 1.03
Cc1ncc2ccccc2c1C#N [4-cyano-3-methylisoquinoline] | 1.01 | 1
CC(Cc1ccc(O)c(O)c1)C(C)Cc1ccc(O)c(O)c1 (stereo not given) [Nordihydroguaiaretic acid (NDGA)] | 1 | 0.865
CNCc1ccc(-c2[nH]c3cc(F)cc4c3c2CCNC4=O)cc1 | 0.686 | 0.746
CC(C)C[C@H](NC(=O)[C@H](Cc1ccccc1)NC(=O)c1cnccn1)B(O)O [bortezomib] | 0.302 | 0.432
CC(=O)N[C@@H](CS)C(=O)O [N-Acetyl-L-cysteine] | 1.04 | 0.965
CC1=Nc2ccc(Cl)cc2S(=O)(=O)N1 [Diazoxide] | 0.816 | 0.996
COc1ccc(CCN(C)CCCC(C#N)(c2ccc(OC)c(OC)c2)C(C)C)cc1OC (stereo not given) [Verapamil] | 0.953 | 1.12
Nc1ncnc2nc(-c3ccc(N4CCOCC4)nc3)cc(-c3cccc(Br)c3)c12 | 0.795 | 0.484
CCCS(=O)(=O)Nc1ccc(F)c(C(=O)c2c[nH]c3ncc(-c4ccc(Cl)cc4)cc23)c1F [Vemurafenib] | 0.651 | 0.881

— the supplement of paper PMC12669797
